Screens (PubChem BioAssay)
An excerpt weighted towards active compounds, which were near 12% of everything screened.
Sm TGR block: qHTS Assay for the Inhibitors of Schistosoma Mansoni Peroxiredoxins; Schistosoma mansoni thioredoxin glutathione reductase (TGR), Q962Y6; purified TGR, DTNB reduction, TNB absorbance 405 nm; Potency, µM (series often up to 114 µM), usual class: inhibitors; hit rate 3% among 360,000; AID 485364, 2010; also: nearly all actives have a fitted effect of over 60% in size
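TGR 20 nM + NADPH 100 uM (dispensed conc.), cpd preinc 15 min RT; start with NADPH (500 uM addition) then DTNB (15 mM addition). Kinetic TNB absorbance, 405 nm filter. Four-parameter Hill fit across titration.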
AmpC detergent: qHTS Inhibitors of AmpC Beta-Lactamase (assay with detergent); P00811; AmpC hydrolysis of nitrocefin, absorbance 480 nm, 0.01% Triton; Potency, µM (doses to about 114 µM), actives largely listed as inhibitors; hit rate 0.041% among 370,000; AID 485294, 2010; also: nearly all actives have a fitted effect of over 25% in size
Target sequence (P00811 whole entry, looked up): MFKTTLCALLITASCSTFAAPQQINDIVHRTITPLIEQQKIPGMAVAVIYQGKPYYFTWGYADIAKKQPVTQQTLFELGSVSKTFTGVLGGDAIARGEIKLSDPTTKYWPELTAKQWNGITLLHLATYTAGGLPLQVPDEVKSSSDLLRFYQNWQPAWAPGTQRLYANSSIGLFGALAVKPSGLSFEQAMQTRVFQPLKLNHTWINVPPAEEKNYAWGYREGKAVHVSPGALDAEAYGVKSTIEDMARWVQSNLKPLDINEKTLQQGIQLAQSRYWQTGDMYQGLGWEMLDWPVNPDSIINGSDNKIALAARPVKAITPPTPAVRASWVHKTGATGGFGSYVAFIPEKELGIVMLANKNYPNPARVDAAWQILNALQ
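20 mM phosphate pH 7.0 + 0.01% (detergent screen) or 0.0001% Triton X-100; 5.3 nM AmpC reagent; cpd preinc 15 min RT; nitrocefin (800 uM stock) to start; A480 q20 s × 4 min; Activity was normalised to no-enzyme and no-compound control wells.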
Pf growth 48h: Primary qHTS for delayed death inhibitors of the malarial parasite plastid, 48 hour incubation | hit rate 5.9% among 310,000 | Potency, µM (titrated, usually from 28.7 µM), hits mostly inhibitors | P. falciparum luciferase growth in erythrocytes, 48 h
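Luciferase-expressing parasites in RBCs, 2% Hct / 0.1% parasitemia final; RPMI 1640 + 0.5% Albumax; 37 C, 5% CO2, one generation; luminescence read-out, lower signal = inhibition.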
Pf growth 96h: Primary qHTS for delayed death inhibitors of the malarial parasite plastid, 96 hour incubation; hit rate 6.9% among 320,000; Potency, µM (highest dose often 28.7 µM), actives largely listed as inhibitors; P. falciparum luciferase reporter growth, 96 h
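Compounds incubated with erythrocytes infected by luciferase-expressing P. falciparum (2% hematocrit, 0.05% parasitemia final) for 96 hours, 37 C in 5% CO2. Growth inhibition scored as decreased luciferase luminescence.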
SARS PLP yeast: qHTS of Yeast-based Assay for SARS-CoV PLP. S. cerevisiae expressing SARS-CoV PLpro, growth rescue. Potency, µM (top dose mostly 32.9 µM), hits mostly activators. hit rate 0.19% among 330,000; calls by dose curve; also: nearly all actives have a fitted effect of over 55% in size
AmpC no deterg: qHTS Inhibitors of AmpC Beta-Lactamase (assay without detergent); Potency, µM (titrated, usually from 57.1 µM), usual class: inhibitors; P00811; AmpC nitrocefin hydrolysis, absorbance 480 nm, 0.0001% Triton; AID 485341, 2010; hit rate 0.52% among 330,000; also: nearly all actives have a fitted effect of over 20% in size
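AmpC (5.3 nM in the dispensed reagent) in 20 mM phosphate pH 7.0 with 0.01% (detergent screen) or 0.0001% Triton X-100 was preincubated with compounds for 15 min at room temperature. Nitrocefin was then added from an 800 uM solution, and hydrolysis was followed at 480 nm.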
Of the large screens only hits and unclear results are named; the others gave an inactive call. Unless noted, calls follow the shape of the dose curve; as a rule, active = well fitted curve in the direction sought with a large enough effect; inconclusive = small, poorly fitted or top-dose-only effect, or another doubt; inactive = no such curve, though single readings can be large; an effect the other way counts as inactive or inconclusive.

COc1ccccc1C(=O)NNC(=O)c1cccc(C)c1	Pf growth 96h inconclusive
CSc1ccc(/C=C/C(=O)c2ccc(NC(C)=O)cc2)cc1	Pf growth 96h 0.657µM
Cc1[nH]c2ccccc2c1C(=O)CN1CCC2(CC1)OCCO2	Sm TGR block 45µM, Pf growth 48h 0.93µM
Cc1ccccc1OCCN(C#N)c1nc(N(C)C)nc(N(C)C)n1	Pf growth 48h 12µM
CC1(C)CC(=O)C2=C(C1)OC(N)=C(C#N)C2c1ccccc1[N+](=O)[O-] (configuration not stated)	Sm TGR block 22.4µM
Cc1cc(C)n(C(C)CC(=O)NCc2ccccc2C)n1 (configuration not stated)	none (no result: Pf growth 48h, Pf growth 96h, SARS PLP yeast, AmpC no deterg)
Cc1ccc(CSc2nc(=O)c3c(C)cc(C)nc3n2C2CC2)cc1	none (no result: Pf growth 48h, Pf growth 96h, SARS PLP yeast, AmpC no deterg)
CCOC(=O)CCSc1nc2c(c(C(F)(F)F)c1C#N)CCC2	Pf growth 48h 9.3µM
CCOC(=O)c1c(NC(=O)CSc2nc3ccc(C)cc3[nH]2)sc2c1CC(C)(C)NC2(C)C	Pf growth 48h 4.65µM, Pf growth 96h 4.65µM
CSc1nc(N(C)CCO)c2sc3nc(-c4ccco4)c4c(c3c2n1)CCC4	Sm TGR block 1.4µM, Pf growth 48h inconclusive, Pf growth 96h inconclusive
CCCN(CC(=O)Nc1ccc(F)c(F)c1F)C(=O)c1cc([N+](=O)[O-])ccc1N1CCOCC1	AmpC detergent inconclusive, Pf growth 96h inconclusive
c1ccc(N2CCN(c3ncnc4sc5c(c34)CCC5)CC2)cc1	Pf growth 48h inconclusive
Cc1ccc(NC(=O)C(C)N2CCc3ccccc3C2)cc1 (configuration not stated)	none
O=C1CN(c2cc(Cl)cc(Cl)c2)C(=O)CN1/N=C/c1cccnc1	Pf growth 48h inconclusive
Cc1ccc(-c2nnc(SCc3nc4ccccc4[nH]3)n2Cc2ccco2)cc1	Pf growth 48h inconclusive, Pf growth 96h inconclusive
O=C(CN1C(=O)C2C3C=CC(C4CC34)C2C1=O)Oc1ccccc1 (configuration not stated)	none (no result: Sm TGR block)
CCc1ccc(CN(C)C(=O)c2cccc(S(=O)(=O)Nc3ccccc3OC)c2)cc1	AmpC detergent inconclusive, Pf growth 48h 10µM, Pf growth 96h inconclusive
O=C1CCCC(=O)N1c1ccc(N2CCOCC2)c([N+](=O)[O-])c1	none
CCC(=O)c1ccc(OCC(=O)NCC2(N3CCCCC3)CCCCC2)cc1	Pf growth 96h 4.65µM
O=C(NC1CCCC1)C1CCN(C(=O)c2ccc(-c3ccccc3)cc2)CC1	Pf growth 48h inconclusive
CCNC(=S)N1CCC(C(=O)c2ccc(Cl)cc2)CC1	AmpC detergent inconclusive, Pf growth 96h inconclusive
CC(C(=O)c1c[nH]c2ccccc12)N1CCc2ccccc2C1 (configuration not stated)	Pf growth 48h inconclusive, Pf growth 96h 2.9µM
C=CCn1c2ccccc2c(=O)c2cc(C#Cc3cc(OC)cc(OC)c3)ccc21	Pf growth 48h 12µM, Pf growth 96h inconclusive
COc1cc(C(=O)NCC(c2cccnc2)N2CCN(c3ccccc3)CC2)cc(OC)c1OC (configuration not stated)	AmpC detergent inconclusive, Pf growth 48h 13.1µM, Pf growth 96h inconclusive
Cc1ccc(O)c([C@H](CCN(C(C)C)C(C)C)c2ccccc2)c1	Pf growth 48h 1.7µM
O=C(Nc1ccccc1)Nc1nnc(-c2ccccc2)o1	Pf growth 96h inconclusive
COc1ccc(Cn2c(=N)c(C(=O)NC3CCCCC3)cc3c(=O)n4ccccc4nc32)cc1	Pf growth 48h 4.65µM, Pf growth 96h 1.85µM
